Assay [1] deals with RAW-Dual. As to the kind of experiment: NF-kB SEAP reporter activity, fold change vs agonist alone; higher = enhanced NF-kB activity. The note with it: library stock concentration (final ~1000-fold dilution): 10 mM. An outline of the steps: (§1)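 RAW-Dual macrophages were seeded in DMEM at 50,000 cells/well in 384-well plates, given 50 nL of library stock by pin tool, and given a PRR agonist 1 h later. Plates were held at 37 °C, 5% CO2 for 20 hours, after which supernatant was read for IRF by QuantiLuc luminescence and for NF-κB by QuantiBlue absorbance at 620 nm. Reporter activity is expressed as fold change over wells that received agonist alone. A well was called cytotoxic when IncuCyte confluency fell below 70% of agonist controls in both mask sets.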

The subject of assay [2] is RAW-Dual. As to the kind of experiment: NF-kB SEAP reporter activity, fold change vs agonist alone; cytotoxicity flag (confluency mask): not cytotoxic; higher = enhanced NF-kB activity. An outline of the steps:
as §1

The subject of assay [3] is RAW-Dual. As to the kind of experiment: NF-kB SEAP reporter activity, fold change vs agonist alone; cytotoxicity flag (confluency mask): cytotoxic (confluency <70% of control); higher = enhanced NF-kB activity. The method, boiled down:
as §1

[4] abbreviates: cytotoxicity flag (confluency mask): not cytotoxic, agonist: Imiquimod (TLR7) […].
Where [5] appears, read: cytotoxicity flag (confluency mask): not cytotoxic, agonist: MPLA (TLR4) […].
Where [6] appears, read: agonist: ODN 1826 (TLR9) 0.5 ug/mL.
Where [7] appears, read: agonist: Pam2CSK4 (TLR2/6) 0.1 ug/mL.
Where [8] appears, read: agonist: Pam3CSK4 (TLR2/1) 0.1 ug/mL.

In all, about 2,900 compounds were measured (“NF-kB SEAP reporter activity, fold change vs agonist alone”: median about 0.99, highest 2% from about 2.6 on). This excerpt belongs to a sample that is enriched for the highest values.

For `CC(C)C(NC(=O)C(CC(=O)O)NC(=O)C(CCCCN)NC(=O)C(N)CCCNC(=N)N)C(=O)NC(Cc1ccc(O)cc1)C(=O)O` (configuration not stated), the “NF-kB SEAP reporter activity” value worked out at 1.14 in the assay with RAW-Dual [1] (setting [4]) and 0.967 in the assay with RAW-Dual [1] (setting [5]).

Take `CC(C)C(NC(=O)C(CC(=O)O)NC(=O)C(CCCCN)NC(=O)C(N)CCCNC(=N)N)C(=O)NC(Cc1ccc(O)cc1)C(=O)O` (configuration not stated) (library stock concentration (final ~1000-fold dilution): 10 mM): the “NF-kB SEAP reporter activity” value in the assay with RAW-Dual [2] (agonist: LPS (TLR4) 0.1 ug/mL) is 1.27; in the assay on RAW-Dual [2] (setting [6]) it was 1.1; with RAW-Dual [2] (setting [7]), 1.19; in the assay with RAW-Dual [2] (setting [8]), 1.17.

For the compound `CNC(=O)C(NC(=O)C(CC(C)C)C(O)C(=O)NO)C(C)(C)C` (configuration not stated), the “NF-kB SEAP reporter activity” value was determined as 1.08 in the assay on RAW-Dual [1] (setting [4]) and 1.38 in the assay on RAW-Dual [1] (setting [5]).

For `CNC(=O)C(NC(=O)C(CC(C)C)C(O)C(=O)NO)C(C)(C)C` (configuration not stated) (library stock concentration (final ~1000-fold dilution): 10 mM), the “NF-kB SEAP reporter activity” value in the assay with RAW-Dual [2] (agonist: LPS (TLR4) 0.1 ug/mL) turned out to be 1.09; in the assay on RAW-Dual [2] (setting [6]) it was 1.01; in the assay on RAW-Dual [2] (setting [7]), 1.04; in the assay with RAW-Dual [2] (setting [8]), 1.01.

With `O=C(Nc1cc(C(F)(F)F)ccc1N1CCN(Cc2ccccn2)CC1)c1ccc(-c2ccncc2)o1`, the “NF-kB SEAP reporter activity” value in the assay with RAW-Dual [1] (setting [4]) came out at 0.609; in the assay with RAW-Dual [1] (setting [5]), 1.03.

Regarding `O=C(Nc1cc(C(F)(F)F)ccc1N1CCN(Cc2ccccn2)CC1)c1ccc(-c2ccncc2)o1` (library stock concentration (final ~1000-fold dilution): 10 mM), the “NF-kB SEAP reporter activity” value in the assay on RAW-Dual [2] (agonist: LPS (TLR4) 0.1 ug/mL) turned out to be 1.25; in the assay with RAW-Dual [2] (setting [6]) it was 0.731; in the assay with RAW-Dual [2] (setting [7]), 0.657; in the assay on RAW-Dual [2] (setting [8]) it was 0.818.

Regarding `CC(C)CCN1c2nc(Nc3cc(F)c(O)c(F)c3)ncc2N(C)C(=O)C1C` (configuration not stated) (library stock concentration (final ~1000-fold dilution): 10 mM), the “NF-kB SEAP reporter activity” value with RAW-Dual [2] (agonist: LPS (TLR4) 0.1 ug/mL) is 4.3; in the assay with RAW-Dual [2] (setting [6]) it was 2.63; in the assay on RAW-Dual [2] (setting [7]), 1.02; in the assay with RAW-Dual [2] (setting [8]) it was 2.05.

For `Oc1c(F)cc(-c2cnccc2-c2ccc(N3CCOCC3)cc2)cc1F`, the “NF-kB SEAP reporter activity” value with RAW-Dual [1] (setting [4]) turned out to be 1.08; with RAW-Dual [1] (setting [5]), 0.911.

In the case of `Oc1c(F)cc(-c2cnccc2-c2ccc(N3CCOCC3)cc2)cc1F` (library stock concentration (final ~1000-fold dilution): 10 mM), the “NF-kB SEAP reporter activity” value was found to be 1.12 in the assay on RAW-Dual [2] (agonist: LPS (TLR4) 0.1 ug/mL), 0.913 in the assay on RAW-Dual [2] (setting [6]), 0.947 with RAW-Dual [2] (setting [7]) and 0.73 in the assay with RAW-Dual [2] (setting [8]).

As for `CC(C)CCN1c2nc(Nc3cc(F)c(O)c(F)c3)ncc2N(C)C(=O)C1C` (configuration not stated), the entries for the “NF-kB SEAP reporter activity” value in the assay with RAW-Dual [1] (setting [4]) and with RAW-Dual [1] (setting [5]) were 2.84 and 2.55, respectively.

`COc1cc(-c2cc(-c3ccc(Cl)cc3)nc(=O)[nH]2)ccc1O` (library stock concentration (final ~1000-fold dilution): 10 mM): the “NF-kB SEAP reporter activity” value in the assay on RAW-Dual [2] (agonist: LPS (TLR4) 0.1 ug/mL) was 1.6; in the assay with RAW-Dual [2] (setting [6]) it was 0.991; in the assay on RAW-Dual [2] (setting [7]), 1.22; in the assay on RAW-Dual [2] (setting [8]), 1.39.

On to `COc1cc(-c2cc(-c3ccc(Cl)cc3)nc(=O)[nH]2)ccc1O`, for which the “NF-kB SEAP reporter activity” value came to 1.09 in the assay with RAW-Dual [1] (setting [4]) and 1.15 with RAW-Dual [1] (setting [5]).

Take `CCN(CC)CC#CCOC(=O)C(O)(c1ccccc1)C1CCCCC1.Cl` (configuration not stated): the entries for the “NF-kB SEAP reporter activity” value with RAW-Dual [1] (setting [4]) and in the assay on RAW-Dual [1] (setting [5]) were 1.75 and 1.46, respectively.

As to `CCN(CC)CC#CCOC(=O)C(O)(c1ccccc1)C1CCCCC1.Cl` (configuration not stated) (library stock concentration (final ~1000-fold dilution): 10 mM), the “NF-kB SEAP reporter activity” value was 2.01 in the assay with RAW-Dual [2] (agonist: LPS (TLR4) 0.1 ug/mL), 0.958 with RAW-Dual [2] (setting [6]), 0.963 in the assay on RAW-Dual [2] (setting [7]) and 1.3 with RAW-Dual [2] (setting [8]).

`O=C(O)CCCN1CCC(OC(c2ccc(Cl)cc2)c2ccccn2)CC1` (configuration not stated) (library stock concentration (final ~1000-fold dilution): 10 mM): the “NF-kB SEAP reporter activity” value with RAW-Dual [2] (agonist: LPS (TLR4) 0.1 ug/mL) is 0.969; with RAW-Dual [2] (setting [6]) it was 0.924; with RAW-Dual [2] (setting [7]), 1.07; with RAW-Dual [2] (setting [8]), 0.895.

As for `O=C(O)CCCN1CCC(OC(c2ccc(Cl)cc2)c2ccccn2)CC1` (configuration not stated), the figures for the “NF-kB SEAP reporter activity” value in the assay on RAW-Dual [1] (setting [4]) and in the assay with RAW-Dual [1] (setting [5]) were 0.895 and 1.07, respectively.

On to `COc1cc2nccc(Oc3ccc(NC(=O)C4(C(=O)Nc5ccc(F)cc5)CC4)cc3)c2cc1OC` (library stock concentration (final ~1000-fold dilution): 10 mM), for which the “NF-kB SEAP reporter activity” value in the assay with RAW-Dual [2] (agonist: LPS (TLR4) 0.1 ug/mL) came out at 0.511; in the assay with RAW-Dual [2] (setting [6]), 0.42; in the assay on RAW-Dual [2] (setting [7]) it was 0.302; in the assay on RAW-Dual [2] (setting [8]) it was 0.275.

Regarding `COc1cc2c(Oc3ccc(NC(=O)C4(C(=O)Nc5ccc(F)cc5)CC4)cc3F)ccnc2cc1OCCCN1CCOCC1` (library stock concentration (final ~1000-fold dilution): 10 mM), the “NF-kB SEAP reporter activity” value in the assay with RAW-Dual [2] (agonist: LPS (TLR4) 0.1 ug/mL) amounted to 0.266; with RAW-Dual [2] (setting [6]), 0.184; in the assay with RAW-Dual [2] (setting [7]) it was 0.0818; in the assay on RAW-Dual [2] (setting [8]), 0.137.

Take `CN1CCN(C2CCN(C(=O)Nc3cc(Oc4ccc(NC(=O)C5(C(=O)Nc6ccc(F)cc6)CC5)c(F)c4)ccn3)CC2)CC1`: the “NF-kB SEAP reporter activity” value with RAW-Dual [1] (cytotoxicity flag (confluency mask): cytotoxic (confluency <70% of control), agonist: Imiquimod (TLR7) […]) is 2.76; with RAW-Dual [1] (cytotoxicity flag (confluency mask): cytotoxic (confluency <70% of control), agonist: MPLA (TLR4) […]), 2.32.

`COc1cc2c(Oc3ccc(NC(=O)C4(C(=O)Nc5ccc(F)cc5)CC4)cc3F)ccnc2cc1OCCCN1CCOCC1`: the “NF-kB SEAP reporter activity” value in the assay on RAW-Dual [1] (setting [4]) and in the assay on RAW-Dual [1] (setting [5]) was 0.252 each time.

`COc1cc2nccc(Oc3ccc(NC(=O)C4(C(=O)Nc5ccc(F)cc5)CC4)cc3)c2cc1OC`: the “NF-kB SEAP reporter activity” value with RAW-Dual [1] (setting [4]) stood at 0.555; with RAW-Dual [1] (setting [5]), 0.59.

As for `CN1CCN(C2CCN(C(=O)Nc3cc(Oc4ccc(NC(=O)C5(C(=O)Nc6ccc(F)cc6)CC5)c(F)c4)ccn3)CC2)CC1` (library stock concentration (final ~1000-fold dilution): 10 mM), the “NF-kB SEAP reporter activity” value with RAW-Dual [3] (agonist: LPS (TLR4) 0.1 ug/mL) amounted to 1.43; with RAW-Dual [3] (setting [6]), 0.896; in the assay with RAW-Dual [3] (setting [7]), 0.607; with RAW-Dual [3] (setting [8]), 0.664.

In the case of `CC(Nc1nc(NC(C)C(F)(F)F)nc(-c2cccc(Cl)n2)n1)C(F)(F)F` (configuration not stated) (library stock concentration (final ~1000-fold dilution): 10 mM), the “NF-kB SEAP reporter activity” value in the assay with RAW-Dual [2] (agonist: LPS (TLR4) 0.1 ug/mL) stood at 1.26; in the assay with RAW-Dual [2] (setting [6]) it was 1.18; in the assay on RAW-Dual [2] (setting [7]), 0.998; with RAW-Dual [2] (setting [8]) it was 1.09.

Consider `CC(Nc1nc(NC(C)C(F)(F)F)nc(-c2cccc(Cl)n2)n1)C(F)(F)F` (configuration not stated), for which the figures for the “NF-kB SEAP reporter activity” value with RAW-Dual [1] (setting [4]) and in the assay on RAW-Dual [1] (setting [5]) were 1.04 and 1.11, respectively.

With `CC1CNc2c(cccc2S(=O)(=O)NC(CCCNC(=N)N)C(=O)N2CCC(C)CC2C(=O)O)C1.O` (configuration not stated) (library stock concentration (final ~1000-fold dilution): 10 mM), the “NF-kB SEAP reporter activity” value in the assay on RAW-Dual [2] (agonist: LPS (TLR4) 0.1 ug/mL) amounted to 0.94; in the assay with RAW-Dual [2] (setting [6]), 1.05; in the assay with RAW-Dual [2] (setting [7]) it was 0.969; with RAW-Dual [2] (setting [8]), 0.87.

`CC1CNc2c(cccc2S(=O)(=O)NC(CCCNC(=N)N)C(=O)N2CCC(C)CC2C(=O)O)C1.O` (configuration not stated): the “NF-kB SEAP reporter activity” value in the assay with RAW-Dual [1] (setting [5]) is 0.981.

The record behind these values is the supplement of paper PMC10037445.
